According to PubChem BioAssay AID765 (NMMLSC, 2007):
A number with no mark means an inactive call. Cut-off read from the data, not from the text of the source: active = inhibition above about 31%; inactive = the rest.

Target: N-formyl peptide receptor 2 (Homo sapiens) (UniProt P25090)
Assay: human FPR2 ligand displacement single-point screen – cell-based, flow cytometry, single concentration (AID 765)
Settings: FPRL1-expressing cells, fluorescent ligand binding inhibition, active compounds read high; at 5.1 µM unless noted

Sequence of N-formyl peptide receptor 2 (Homo sapiens) (P25090 whole entry, looked up): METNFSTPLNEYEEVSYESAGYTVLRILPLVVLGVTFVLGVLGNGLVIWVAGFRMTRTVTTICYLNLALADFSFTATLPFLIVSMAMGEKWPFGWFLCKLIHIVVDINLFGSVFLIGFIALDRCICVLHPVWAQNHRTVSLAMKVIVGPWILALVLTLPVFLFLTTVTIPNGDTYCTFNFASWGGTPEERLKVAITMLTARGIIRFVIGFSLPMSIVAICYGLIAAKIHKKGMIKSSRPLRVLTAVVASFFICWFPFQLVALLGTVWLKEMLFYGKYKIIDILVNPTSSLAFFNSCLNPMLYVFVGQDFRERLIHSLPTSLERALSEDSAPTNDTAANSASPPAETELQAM

Q: For `Fc1ccc(-c2cc(C(F)(F)F)nc(N3CCN(c4ccccc4)CC3)n2)cc1`, which inhibition is on record?
A: The inhibition was 1.9% [at 5.5 µM].

Q: How did the inhibition turn out when `O=C(O)CCC(=O)N1CCN(c2nc(-c3ccccc3)c3cc(Br)ccc3n2)CC1` was run?
A: Its inhibition is -3.9% [at 4.7 µM].

Q: How did the inhibition turn out when `CCCC(=O)Nc1cc(-c2cn3cccnc3n2)ccc1OC` was run?
A: The inhibition was 2.2% [at 7.2 µM].

Q: Which inhibition does the source give for `COc1ccc(-c2cn3cccnc3n2)cc1NC(=O)c1c(-c2ccccc2Cl)noc1C` here?
A: Its inhibition is 13.3% [at 4.8 µM].

Q: How did the inhibition turn out when `O=C(c1ccccc1)N1CCN(c2nc(-c3ccccc3)c3ccccc3n2)CC1` was run?
A: The inhibition was -1.3% [at 5.6 µM].

Q: Which inhibition does the source give for `CCC(CC)C(=O)Nc1cc(-c2cn3cccnc3n2)ccc1OC` here?
A: The inhibition was 11.5% [at 6.6 µM].

Q: Which inhibition does the source give for `Fc1ccc(-c2cc(C(F)(F)F)nc(N3CCN(c4cccc(Cl)c4)CC3)n2)cc1` here?
A: Its inhibition is 19.5%.

Q: `CN1CCN(c2nc(-c3ccccc3)c3cc(Cl)ccc3n2)CC1` was tested. Which inhibition did it give?
A: The inhibition was -15% [at 6.6 µM].

Q: For `COc1ccccc1N1CCN(c2nc(-c3ccc(F)cc3)cc(C(F)(F)F)n2)CC1`, which inhibition is on record?
A: The inhibition was -8.4%.

Q: With `COc1ccc(-c2cn3cccnc3n2)cc1NC(=O)c1ccccc1F` as the compound, how does the inhibition read?
A: Its inhibition is 0.8% [at 6.1 µM].

Q: `O=C(O)CCCC(=O)N1CCN(c2nc(-c3ccccc3)c3ccccc3n2)CC1` was tested. Which inhibition did it give?
A: The inhibition was -1.7% [at 5.5 µM].

Q: For `O=C(c1cccc(F)c1)N1CCN(c2nc(-c3cccs3)cc(C(F)(F)F)n2)CC1`, which inhibition is on record?
A: The inhibition was -12.6%.

Q: `COc1ccc(-c2cc(-c3ccc(F)cc3)nc(N3CCN(C)CC3)n2)cc1` was tested. Which inhibition did it give?
A: Its inhibition is -2.6% [at 5.9 µM].

Q: With `COc1ccc(-c2cn3cccnc3n2)cc1NC(=O)c1cc(Br)ccc1Cl` as the compound, how does the inhibition read?
A: The inhibition was 4.3% [at 4.9 µM].

Q: For `O=C(c1cccc(F)c1)N1CCN(c2nc(-c3ccc(F)cc3)cc(C(F)(F)F)n2)CC1`, which inhibition is on record?
A: Its inhibition is 2.3% [at 5 µM].

Q: With `CCOC(=O)N1CCN(c2nc(-c3ccc(C)cc3)cc(C(F)F)n2)CC1` as the compound, how does the inhibition read?
A: The inhibition was 1% [at 5.9 µM].

Q: Which inhibition does the source give for `COc1ccc(-c2cn3cccnc3n2)cc1NC(=O)c1ccc(C(C)(C)C)cc1` here?
A: The inhibition was -1% [at 5.6 µM].

Q: How did the inhibition turn out when `COc1ccccc1-c1cc(C(F)(F)F)nc(N2CCN(c3ccc(F)cc3)CC2)n1` was run?
A: The inhibition was -8.8%.

Q: With `CC(=O)N1CCN(c2nc(-c3ccccc3)c3cc(C)ccc3n2)CC1` as the compound, how does the inhibition read?
A: Its inhibition is 5.6% [at 6.4 µM].

Q: `Clc1ccccc1N1CCN(c2nc(-c3ccccc3)c3cc(Br)ccc3n2)CC1` was tested. Which inhibition did it give?
A: The inhibition was 5.1% [at 4.6 µM].

Q: Which inhibition does the source give for `COc1ccc(-c2cn3cccnc3n2)cc1NC(=O)CCc1ccccc1` here?
A: Its inhibition is 16% [at 6 µM].

Q: Which inhibition does the source give for `COc1ccc(-c2cn3cccnc3n2)cc1NC(=O)CCCc1ccccc1` here?
A: The inhibition was -8.7% [at 5.8 µM].

Q: For `COc1cccc(-c2cc(C(F)(F)F)nc(N3CCN(C)CC3)n2)c1`, which inhibition is on record?
A: The inhibition was -18% [at 6.3 µM].

Q: `COc1ccc(-c2cc(C(F)(F)F)nc(N3CCN(C)CC3)n2)cc1` was tested. Which inhibition did it give?
A: The inhibition was -15.1% [at 6.3 µM].
